# High-throughput results as filed in PubChem.
# Rows were chosen to be rich in hits. Some 1.8% of all compounds tested hit in one or more screens of this group.
# IL1B NFkB inh – inhibitors of IL-1B driven NFkB p65 nuclear import, primary screen, imaging, HUVEC, IL-1B stimulus, high-content imaging | inhibition, % at 2 µM | HUVEC IL-1B NFkB p65 nuclear translocation imaging | 0.43% of 94,000 active;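 active = inhibition above about 30% together with a positive call from visual inspection of the well image, limit read from the data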;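 note: nuclear over cytoplasmic p65 intensity ratio measured by imaging; 0% = IL-1B stimulated DMSO wells and 100% = unstimulated DMSO wells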
# VCAM1 TNFa inh – inhibitors of TNFa-induced VCAM1 expression, primary screen, imaging, HUVEC, TNFa stimulus, immunofluorescence | inhibition, % at 2 µM | 0.48% of 95,000 active | AID 802, 2007 | HUVEC TNFa-induced VCAM-1 immunofluorescence, high-content imaging;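 active = inhibition above the batch mean plus 3 SD, with images confirmed as a hit by eye, cut at about 37% in these data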;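 note: 0% = TNF-stimulated DMSO wells and 100% = unstimulated control wells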
# E-sel TNF inh – E-selectin induction blockers in HUVEC – imaging, immunofluorescence, high content, primary screen; HUVEC TNFa-induced E-selectin immunofluorescence; inhibition, % at 2 µM; 0.71% of 120,000 active; AID 1246, 2008;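 active = inhibition above the batch mean plus 3 SD, and confirmed as a hit on visual image review, cut at about 43% in these data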;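 note: 0% = TNF-stimulated DMSO wells and 100% = unstimulated control wells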
# HUVEC tox IL1B – cytotoxicity in IL-1B stimulated HUVEC, primary screen, cytotoxicity control for IL-1B NFkB translocation project, imaging, Hoechst nuclear count, IL-1B stimulus | HUVEC cell count loss | cell count reduction, % at 2 µM | 0.41% of 94,000 active;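 active = cell count reduction more than 3 SD above the screen-wide mean, cut at about 70% in these data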;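 note: normalized per plate to untreated control cells as the no-loss baseline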
# TNFa cytotox – cytotoxicity in TNFa-stimulated HUVEC, primary screen, cytotoxicity control for VCAM1 expression modulator project, imaging, Hoechst nuclei count; 0.17% of 93,000 active; AID 848, 2007; cell count reduction, % at 2 µM; HUVEC TNFalpha-stimulated, Hoechst cell count;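 active = cell count reduction exceeding the screen mean by over 5 SD, scaled to untreated wells per plate, cut at about 78% in these data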;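 note: cells counted after 24 h of TNF alpha exposure following the 1 h pretreatment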
# IL1B NFkB pot – enhancers of NFkB p65 translocation in HUVEC – imaging, IL-1B stimulus, high-content imaging, primary screen | HUVEC IL-1B NFkB p65 nuclear translocation imaging | activation, % at 2 µM | 0.3% of 94,000 active;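 active = activation above 40%, about the mean plus 3 SD, also judged a hit on visual image review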;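 note: percent activation is computed from the nuclear over cytoplasmic p65 intensity ratio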
# An asterisk follows results filed as active; . = no result shown.
SMILES,IL1B NFkB inh,VCAM1 TNFa inh,E-sel TNF inh,HUVEC tox IL1B,TNFa cytotox,IL1B NFkB pot
COC(=O)Nc1nc(-c2ccccc2)c(C(=O)c2ccc(Cl)cc2)s1,5,5,30,2,-6,-5
CCOC(=O)N1CCC(Nc2c(NCCCN(C)Cc3ccccc3)c(=O)c2=O)CC1,-42,12,-2,-7,-27,42*
Cc1ccccc1N1C(=O)N(c2cccc(C(F)(F)F)c2)C2CS(=O)(=O)CC21 (centres undefined),-73,10,-15,-9,-19,73*
CCN(CC)CCCC(C)NC(=O)c1ccc(C(F)(F)F)cc1 (centres undefined),.,.,5,.,.,.
CCOC(=O)c1c(NC(C)=O)sc2c(O)cccc12,.,.,56*,.,.,.
CCOC(=O)C1C(=O)NC(N2CCN(Cc3ccccc3)CC2)=NC1c1ccco1 (centres undefined),-10,-17,-3,12,-14,10
COC(=O)c1ccc2c(=O)n(CCCCCC(=O)NCc3ccc4c(c3)OCO4)c(=O)[nH]c2c1,25,-13,1,90*,-33,-25
CCn1nc(NC(=O)c2ccncc2)c2cc3cccc(C)c3nc21,0,3,-9,9,24,0
CCN(CC)CCN(C)C1CCC(c2ccccc2)CC1 (centres undefined),.,.,6,.,.,.
Cc1cc(C)cc(NC(=O)CCn2cnc3cc(C)c(C)cc32)c1,.,.,-2,.,.,.
Cn1c(N)c(C(=O)COC(=O)CN2C(=O)c3ccccc3C2=O)c(=O)n(C)c1=O,.,.,68*,.,.,.
CCc1nc2oc3ccccc3c(=O)c2c(=O)n1CCOC,-30,87*,.,-4,97*,30
CCNc1nc(Oc2ccc(C(=O)OC)cc2)nc(N(C)C)n1,-8,8,3,11,79*,8
O=C(CS(=O)c1ccc(C(F)(F)F)cc1[N+](=O)[O-])Oc1ccc(Cl)cc1 (centres undefined),7,72*,33,15,13,-7
NC(=O)NC1CCCc2c1[nH]c1ccc(Cl)cc21 (centres undefined),.,.,10,.,.,.
CCOc1c(Br)cc(C2NS(=O)(=O)N=C3CCCCCN32)cc1OC (centres undefined),1,14,13,-8,-25,-1
CCOC(=O)Cc1csc(NC(=O)COc2ccc(N(C)S(=O)(=O)c3ccc(C)cc3)cc2)n1,-7,91*,5,-9,76,7
Cc1ccc(S(=O)(=O)Nc2ccc3c4c(cccc24)CC3)c(C)c1,10,25,25,3,-6,-10
CCn1nnnc1-c1ccc(OC)c(S(=O)(=O)NCc2ccccc2)c1,2,4,88*,-4,0,-2
COc1cccc(C(C(=O)NC(C)(C)C)N(C(=O)CCC(=O)Nc2cc(C)on2)C2CC2)c1OC (centres undefined),-35,-4,67*,1,4,35
Oc1ccccc1-c1cc(-c2ccccc2)no1,-9,35,5,23,2,9
Cc1nn(C)c(C)c1NC(=O)CSc1nc(Cc2ccccc2)nc2c1cnn2-c1ccccc1,4,8,5,-25,-16,-4
CCOC(=O)/C(C#N)=C1/C=Cc2ccccc2N1CC,.,.,53*,.,.,.
CCc1cc2cc(C)cc(C)c2nc1SCC(=O)Nc1cc(C)on1,.,.,14,.,.,.
CN1CCCN(S(=O)(=O)c2ccc(Cl)c(Cl)c2)CC1,.,.,100*,.,.,.
COc1ccc(CCNC(=O)C(=O)NCc2ccc(C)cc2)cc1OC,-1,6,50*,6,-5,1
CCC(C)c1ccc(Nc2ncccc2C#N)cc1 (centres undefined),.,22,-17,.,-8,.
Cc1nc(NC(=O)CSc2nnc(Cn3nnc4ccccc43)n2C)sc1C,.,.,3,.,.,.
CC(C)Sc1nc2c(c(=O)n1-c1ccc(F)cc1)SCC2,-8,94*,12,-18,6,8
Cc1cccnc1N(C(=O)Nc1cccc(Cl)c1)C1=NCC(C)(C)S1,.,.,2,.,.,.
